Each structure is given as a SMILES string. Inconclusive results are not listed. Activity calls are given as the source filed them. The calls were made as follows, unless noted: active = hit-call score of the fitted dose curve at least 0.9, where 1 is the maximum; inactive = score below 0.9.

Experimental findings from PubChem BioAssay (EPA / NIEHS) are described below.

Assay [1] can be described thus: ATG_Hpa5_TRANS: Attagene TRANS-FACTORIAL HepG2 Assay for human GAL4-Hpa5 Hepatocyte Transcription Factor Basal Promoter (AID 2282975; active = hit-call score of the fitted dose curve at least 0.9, where 1 is the maximum;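 also: hits are increases in reporter mRNA over DMSO baseline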). As to conditions: HepG2 Attagene GAL4-Hpa5 transcription reporter. In outline: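 Basal-promoter GAL4 background control within the HepG2 trans-factorial panel of transiently transfected reporter units. Reporter mRNA is measured 24 h after dosing by RT-PCR and capillary electrophoresis, fitted for gain of signal versus DMSO.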

Assay [2] deals with Glucocorticoid receptor (Homo sapiens) (UniProt P04150). Kind of assay: ATG_GR_TRANS: Attagene TRANS-FACTORIAL HepG2 Assay for human Glucocorticoid Receptor (GR) (AID 2282978; active = hit-call score of the fitted dose curve at least 0.9, where 1 is the maximum;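 also: activators score as hits since higher reporter transcript over DMSO is fitted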). The note with it: HepG2 Attagene TRANS GR reporter, mRNA transcription. In outline:
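Transiently transfected HepG2 cells express chimeric NR-GAL4 proteins acting on GAL4-UAS reporter units. Compounds are applied for 24 h. mRNA induction over DMSO is measured by capillary electrophoresis.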

Assay [3] can be described thus: ATG_M_32_TRANS: Attagene TRANS-FACTORIAL HepG2 Assay for M32 Transcription Factor (Internal Marker) (AID 2282984; active = hit-call score of the fitted dose curve at least 0.9, where 1 is the maximum). As to conditions: HepG2 Attagene TRANS M32 internal marker reporter. Summed up:
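Using transiently transfected HepG2 cells exposed to test chemicals for 24 h, reporter transcripts are converted to labelled cDNA fragments and quantified by capillary electrophoresis. DMSO defines the activity baseline.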

Assay [4] addresses Transcriptional activator Myb (Homo sapiens) (UniProt P10242). Kind of assay: ATG_Myb_CIS: Attagene CIS-FACTORIAL HepG2 Assay for human Myeloblastosis (Myb) Proto-Oncogene Transcription Factor (AID 2282986). As to conditions: HepG2 Attagene CIS-FACTORIAL Myb reporter transcription; actives raise or lower the signal. In outline: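 Using HepG2 liver cells bearing transiently transfected cis-promoter reporter constructs, the assay measures induction or loss of reporter mRNA after 24 hours of dosing. Detection used fluorescently labeled RT-PCR products separated by capillary electrophoresis.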

Assay [5] deals with Nuclear respiratory factor 1 (Homo sapiens) (UniProt Q16656). Kind of assay: ATG_NRF1_CIS: Attagene CIS-FACTORIAL HepG2 Assay for human Nuclear Respiratory Factor 1 (NRF1) Orphan Gene (AID 2282987). As to conditions: HepG2 NRF1 cis-element reporter, Attagene multiplex; actives raise or lower the signal. Summed up:
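Reporter mRNA induction or loss in HepG2 cells after 24 h dosing; cis-regulated reporter constructs report endogenous transcription-factor activity. Quantified by RT-PCR/capillary electrophoresis fluorescence, DMSO-referenced.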

The nature of assay [6]: ATG_NFI_CIS: Attagene CIS-FACTORIAL HepG2 Assay for human Nuclear Factor I (NFI) (AID 2282989). As to conditions: HepG2 cis-regulatory reporter, NFI response element transcription; actives raise or lower the signal. Summed up: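 Transfected HepG2 liver cells, exposed 24 h, supplied total RNA for oligo(dT) reverse transcription and reporter-specific PCR. Labelled, HpaI-cut fragments were sized by capillary electrophoresis; DMSO set the baseline for bidirectional fitting.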

For assay [7], the target named is Myc proto-oncogene protein (Homo sapiens) (UniProt P01106). In words: ATG_Myc_CIS: Attagene CIS-FACTORIAL HepG2 Assay for human Myelocytomatosis (Myc) Proto-Oncogene Transcription Factor (AID 2282990). The note with it: HepG2, Attagene cis-reporter transcription factor activity; actives raise or lower the signal. Summed up:
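HepG2, transient MRTU transfection (cis promoters, endogenous TFs); 24 h dosing; TriZol RNA → oligo(dT) RT → PCR → 6-FAM primer extension → HpaI cut → CE. Bidirectional fit vs DMSO.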

A short description of assay [8]: ATG_NRF2_ARE_CIS: Attagene CIS-FACTORIAL HepG2 Assay for human Nuclear Factor Erythroid 2 Related Factor 2 (NFR2) response to Antioxidant Response Elements (ARE) (AID 2282992).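 As to AC50: reporter mRNA level measured by RT-PCR and capillary electrophoresis fluorescence.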 As to conditions: HepG2 Attagene ARE/NRF2 reporter, transcription factor activity; actives raise or lower the signal. Summed up: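 Multiplexed reporter mRNA profiling in HepG2 after a 24 h chemical exposure. Curves fitted in both directions relative to DMSO negative control.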

Assay [9] is described as follows: ATG_Oct_MLP_CIS: Attagene CIS-FACTORIAL HepG2 Assay for human Octamer-Binding Transcription Factor (Oct) (AID 2282993). The note with it: HepG2 Attagene cis-factorial Oct reporter, mRNA; actives raise or lower the signal. Summed up:
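Using HepG2 cells bearing transfected cis-reporter constructs, mRNA induction was read after 24 h by fluorescent RT-PCR and capillary electrophoresis, with DMSO defining baseline for gain- or loss-of-signal fits.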

For assay [10], the target named is Cellular tumor antigen p53 (Homo sapiens) (UniProt P04637). In words: ATG_p53_CIS: Attagene CIS-FACTORIAL HepG2 Assay for human p53 Transcription Factor (AID 2282994). The note with it: HepG2 p53 cis-element reporter, Attagene mRNA; actives raise or lower the signal. Summed up: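 Multiplexed reporter mRNA assay in human HepG2 liver cells; cis-regulated units report endogenous factor activity. Values come from bidirectional curve fitting against DMSO negative control after 24 h treatment.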
Cellular tumor antigen p53 (Homo sapiens), sequence (P04637 whole entry, looked up): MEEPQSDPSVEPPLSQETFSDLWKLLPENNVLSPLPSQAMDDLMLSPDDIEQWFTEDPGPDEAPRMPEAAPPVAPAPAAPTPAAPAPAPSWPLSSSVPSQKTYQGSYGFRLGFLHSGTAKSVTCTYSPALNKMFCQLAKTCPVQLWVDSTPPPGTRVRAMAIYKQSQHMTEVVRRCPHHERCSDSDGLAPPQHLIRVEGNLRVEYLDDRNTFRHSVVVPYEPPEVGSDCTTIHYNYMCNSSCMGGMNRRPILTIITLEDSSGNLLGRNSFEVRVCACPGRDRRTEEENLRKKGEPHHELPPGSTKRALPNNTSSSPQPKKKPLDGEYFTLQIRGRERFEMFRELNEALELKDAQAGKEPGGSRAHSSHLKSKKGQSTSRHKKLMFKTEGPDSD

The nature of assay [11]: BSK_3C_TissueFactor: BioMAP Diversity Plus: 3C Assay for Tissue Factor Biomarker Activity (AID 2282997). As to conditions: BioMAP 3C HUVEC, tissue factor biomarker readout; actives raise or lower the signal. Summed up: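 Primary human umbilical vein endothelial cells in the 3C system were exposed to test chemical for 24 h, then Tissue Factor measured by ELISA. Activity was fitted bidirectionally against DMSO as negative control and baseline.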

Assay [12] in a line: BSK_3C_uPAR: BioMAP Diversity Plus: 3C Assay for Urokinase-type plasminogen activator receptor (uPAR) Biomarker Activity (AID 2282998). The note with it: BioMAP 3C HUVEC, uPAR biomarker ELISA; actives raise or lower the signal. Summed up:
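In this endothelial cell-based assay, human umbilical vein primary cells were treated with chemicals and harvested at 24 h. uPAR was quantified using ELISA, with gains or losses fitted relative to DMSO controls.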
(In an ELISA, binding on a coated surface is turned into a signal by an enzyme label.)

The target of assay [13] is Oxysterols receptor LXR-alpha (Homo sapiens) (UniProt Q13133). In words: ATG_LXRa_TRANS: Attagene TRANS-FACTORIAL HepG2 Assay for human Liver X Receptor alpha (LXRa) (AID 2282980; active = hit-call score of the fitted dose curve at least 0.9, where 1 is the maximum). The note with it: HepG2 Attagene TRANS reporter, LXRa transactivation. In outline:
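HepG2 cells were transiently transfected with multiplexed reporter units driven by chimeric LXRa–GAL4 fusion proteins, then dosed for 24 h. Reporter mRNA was quantified by RT-PCR, fluorescent labelling and capillary electrophoresis; gain of signal fitted against DMSO baseline.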

The target of assay [14] is Oxysterols receptor LXR-beta (Homo sapiens) (UniProt P55055). In words: ATG_LXRb_TRANS: Attagene TRANS-FACTORIAL HepG2 Assay for human Liver X Receptor beta (LXRb) (AID 2282981; active = hit-call score of the fitted dose curve at least 0.9, where 1 is the maximum). As to conditions: HepG2 Attagene TRANS GAL4-LXRb reporter, mRNA. In outline:
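Cells: HepG2, transiently transfected with GAL4-UAS reporter units plus LXRb-Gal4 fusion. Treatment: 24 h. Detection: reporter mRNA by RT-PCR, 6-FAM labelling, HpaI digestion, capillary electrophoresis.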

The target in assay [15] is Bile acid receptor (Homo sapiens) (UniProt Q96RI1). In words: ATG_FXR_TRANS: Attagene TRANS-FACTORIAL HepG2 Assay for Farnesoid X Receptor (FXR) (AID 2282979; active = hit-call score of the fitted dose curve at least 0.9, where 1 is the maximum;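 also: hits raise reporter mRNA above DMSO so AC50 marks FXR activation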). The note with it: HepG2 Attagene TRANS FXR-GAL4 reporter transcription. In outline: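 HepG2 cells transiently transfected with reporter constructs in which a chimeric FXR-GAL4 protein drives a GAL4-UAS reporter; 24 h compound exposure. Reporter mRNA measured by RT-PCR, FAM labelling, HpaI digestion and capillary electrophoresis; gain-of-signal versus DMSO.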

For assay [16], the target named is Hepatocyte nuclear factor 4-alpha (Homo sapiens) (UniProt P41235). Kind of assay: ATG_HNF4a_TRANS: Attagene TRANS-FACTORIAL HepG2 Assay for human Hepatocyte Nuclear Factor 4 alpha (HNF4a) (AID 2282982; active = hit-call score of the fitted dose curve at least 0.9, where 1 is the maximum). The note with it: HepG2 HNF4a transactivation reporter, mRNA readout. Summed up:
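Transfected HepG2 reporter cells are dosed for 24 h; reporter RNA is reverse-transcribed, amplified, fluorescently labelled and HpaI-digested before CE sizing. Positive-direction fit against DMSO.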

The target of assay [17] is Nuclear receptor subfamily 4 group A member 2 (Homo sapiens) (UniProt P43354). In words: ATG_NURR1_TRANS: Attagene TRANS-FACTORIAL HepG2 Assay for human Nuclear Receptor Related Protein 1 (NURR1) (AID 2282985; active = hit-call score of the fitted dose curve at least 0.9, where 1 is the maximum). The note with it: HepG2 Attagene TRANS reporter, mRNA readout. In outline:
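Cells: HepG2, transiently transfected. Exposure: 24 h. Detection: fluorescence of labelled RT-PCR products separated by capillary electrophoresis; upward fit versus DMSO.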

Assay [18] in a line: ATG_M_06_TRANS: Attagene TRANS-FACTORIAL HepG2 Assay for M06 Transcription Factor (Internal Marker) (AID 2282983; active = hit-call score of the fitted dose curve at least 0.9, where 1 is the maximum;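 also: reporter transcript level by RT-PCR then capillary electrophoresis fluorescence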). As to conditions: HepG2 Attagene TRANS M06 internal marker reporter. Summed up: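 HepG2 cells transiently transfected with multiplexed GAL4-UAS reporter transcription units; after 24 h compound exposure, reporter mRNA measured by RT-PCR, FAM-labelled primer extension, HpaI digestion and capillary electrophoresis. Gain-of-signal fitted versus DMSO baseline; background control readout.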

Assay [19] is described as follows: ATG_GAL4_TRANS: Attagene TRANS-FACTORIAL HepG2 Assay for GAL4 (Internal Marker) (AID 2282976; active = hit-call score of the fitted dose curve at least 0.9, where 1 is the maximum). The note with it: HepG2 Attagene TRANS GAL4 internal marker reporter. Summed up:
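HepG2 cells transiently transfected with multiplexed GAL4-UAS reporter constructs were dosed for 24 h. Reporter mRNA was measured by RT-PCR, 6-FAM primer extension, HpaI digestion and capillary electrophoresis, and gain of signal was fitted relative to DMSO.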

Assay [20] in a line: ATG_NF_kB_CIS: Attagene CIS-FACTORIAL HepG2 Assay for human Nuclear Factor Kappa B (NF-kB) (AID 2282991). The note with it: HepG2 Attagene cis-factorial NF-kB reporter mRNA; actives raise or lower the signal. In outline:
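DMSO served as negative control and baseline for bidirectional curve fitting. Transiently transfected HepG2 cells were dosed for 24 h, then reporter transcripts were measured by RT-PCR with capillary electrophoresis detection.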

Myc proto-oncogene protein (Homo sapiens), sequence (P01106 whole entry, looked up): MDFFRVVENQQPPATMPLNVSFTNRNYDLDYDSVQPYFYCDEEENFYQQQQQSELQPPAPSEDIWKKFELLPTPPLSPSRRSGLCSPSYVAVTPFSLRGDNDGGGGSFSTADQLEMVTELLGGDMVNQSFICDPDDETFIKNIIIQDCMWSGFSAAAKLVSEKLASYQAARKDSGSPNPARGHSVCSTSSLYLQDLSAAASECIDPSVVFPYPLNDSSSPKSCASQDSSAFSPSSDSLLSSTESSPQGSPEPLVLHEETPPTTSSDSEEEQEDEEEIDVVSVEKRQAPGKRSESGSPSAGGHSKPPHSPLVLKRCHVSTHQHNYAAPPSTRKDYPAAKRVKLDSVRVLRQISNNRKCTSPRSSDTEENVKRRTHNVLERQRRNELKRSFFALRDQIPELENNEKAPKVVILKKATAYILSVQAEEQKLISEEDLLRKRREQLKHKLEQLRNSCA
Nuclear receptor subfamily 4 group A member 2 (Homo sapiens), sequence (P43354 whole entry, looked up): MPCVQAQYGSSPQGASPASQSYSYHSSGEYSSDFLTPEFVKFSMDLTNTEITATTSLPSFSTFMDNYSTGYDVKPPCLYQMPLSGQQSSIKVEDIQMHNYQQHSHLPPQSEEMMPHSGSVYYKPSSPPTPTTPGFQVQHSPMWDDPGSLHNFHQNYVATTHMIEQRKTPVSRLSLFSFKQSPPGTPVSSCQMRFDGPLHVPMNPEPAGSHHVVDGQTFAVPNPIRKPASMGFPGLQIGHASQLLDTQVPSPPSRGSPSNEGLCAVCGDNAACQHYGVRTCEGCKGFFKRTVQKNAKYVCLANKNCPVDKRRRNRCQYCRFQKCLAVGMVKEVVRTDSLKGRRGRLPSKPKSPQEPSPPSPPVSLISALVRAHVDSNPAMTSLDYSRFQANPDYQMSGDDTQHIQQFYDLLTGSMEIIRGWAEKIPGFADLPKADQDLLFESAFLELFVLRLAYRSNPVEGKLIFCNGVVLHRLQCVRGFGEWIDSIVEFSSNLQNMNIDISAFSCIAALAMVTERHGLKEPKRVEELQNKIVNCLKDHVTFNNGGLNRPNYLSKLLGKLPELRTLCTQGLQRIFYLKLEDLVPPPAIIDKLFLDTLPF
Oxysterols receptor LXR-beta (Homo sapiens), sequence (P55055 whole entry, looked up, the tested form may be a part): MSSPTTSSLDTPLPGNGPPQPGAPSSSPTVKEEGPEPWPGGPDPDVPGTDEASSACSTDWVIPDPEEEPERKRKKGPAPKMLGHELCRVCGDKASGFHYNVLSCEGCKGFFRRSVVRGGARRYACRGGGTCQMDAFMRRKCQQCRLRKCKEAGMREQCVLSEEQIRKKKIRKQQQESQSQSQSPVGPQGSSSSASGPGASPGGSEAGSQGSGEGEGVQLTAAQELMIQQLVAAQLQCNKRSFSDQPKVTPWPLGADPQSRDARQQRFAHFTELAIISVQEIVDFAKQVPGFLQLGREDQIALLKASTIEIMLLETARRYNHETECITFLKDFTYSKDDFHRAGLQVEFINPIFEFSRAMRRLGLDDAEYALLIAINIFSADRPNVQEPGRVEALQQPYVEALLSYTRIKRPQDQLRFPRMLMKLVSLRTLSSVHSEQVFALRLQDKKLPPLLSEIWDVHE
Nuclear respiratory factor 1 (Homo sapiens), sequence (Q16656 whole entry, looked up): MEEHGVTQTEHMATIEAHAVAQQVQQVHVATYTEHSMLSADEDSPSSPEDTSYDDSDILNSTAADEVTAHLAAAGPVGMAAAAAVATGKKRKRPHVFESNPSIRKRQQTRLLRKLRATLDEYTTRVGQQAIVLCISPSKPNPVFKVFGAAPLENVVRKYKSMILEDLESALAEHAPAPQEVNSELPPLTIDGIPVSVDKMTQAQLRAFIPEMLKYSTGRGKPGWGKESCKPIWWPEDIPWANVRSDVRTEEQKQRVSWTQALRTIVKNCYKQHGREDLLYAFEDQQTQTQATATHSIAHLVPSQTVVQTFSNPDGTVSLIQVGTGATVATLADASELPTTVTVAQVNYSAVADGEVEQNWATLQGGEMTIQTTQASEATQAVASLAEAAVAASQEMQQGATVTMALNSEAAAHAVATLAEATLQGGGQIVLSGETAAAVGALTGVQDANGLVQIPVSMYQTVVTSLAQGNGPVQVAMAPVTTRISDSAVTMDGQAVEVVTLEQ
Glucocorticoid receptor (Homo sapiens), sequence (P04150 whole entry, looked up, the tested form may be a part): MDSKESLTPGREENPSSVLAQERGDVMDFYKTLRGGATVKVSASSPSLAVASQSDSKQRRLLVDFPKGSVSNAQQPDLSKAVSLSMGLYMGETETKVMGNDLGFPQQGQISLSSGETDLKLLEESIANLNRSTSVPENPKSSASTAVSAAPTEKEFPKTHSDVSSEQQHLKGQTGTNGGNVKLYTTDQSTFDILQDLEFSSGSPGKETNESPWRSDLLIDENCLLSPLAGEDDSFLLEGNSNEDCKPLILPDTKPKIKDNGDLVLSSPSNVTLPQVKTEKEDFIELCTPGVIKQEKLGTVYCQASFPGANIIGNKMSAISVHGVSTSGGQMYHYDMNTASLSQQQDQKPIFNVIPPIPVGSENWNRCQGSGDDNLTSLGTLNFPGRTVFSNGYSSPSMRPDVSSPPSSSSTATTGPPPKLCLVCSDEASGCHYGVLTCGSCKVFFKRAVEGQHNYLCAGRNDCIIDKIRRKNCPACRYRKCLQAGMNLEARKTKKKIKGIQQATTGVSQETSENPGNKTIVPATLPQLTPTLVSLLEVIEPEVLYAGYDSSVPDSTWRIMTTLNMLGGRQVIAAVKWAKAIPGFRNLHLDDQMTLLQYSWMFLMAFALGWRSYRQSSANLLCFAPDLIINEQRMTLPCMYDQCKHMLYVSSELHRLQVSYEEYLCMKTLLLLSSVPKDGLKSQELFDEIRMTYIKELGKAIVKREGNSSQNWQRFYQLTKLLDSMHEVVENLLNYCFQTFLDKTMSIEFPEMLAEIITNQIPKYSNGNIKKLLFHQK
Oxysterols receptor LXR-alpha (Homo sapiens), sequence (Q13133 whole entry, looked up, the tested form may be a part): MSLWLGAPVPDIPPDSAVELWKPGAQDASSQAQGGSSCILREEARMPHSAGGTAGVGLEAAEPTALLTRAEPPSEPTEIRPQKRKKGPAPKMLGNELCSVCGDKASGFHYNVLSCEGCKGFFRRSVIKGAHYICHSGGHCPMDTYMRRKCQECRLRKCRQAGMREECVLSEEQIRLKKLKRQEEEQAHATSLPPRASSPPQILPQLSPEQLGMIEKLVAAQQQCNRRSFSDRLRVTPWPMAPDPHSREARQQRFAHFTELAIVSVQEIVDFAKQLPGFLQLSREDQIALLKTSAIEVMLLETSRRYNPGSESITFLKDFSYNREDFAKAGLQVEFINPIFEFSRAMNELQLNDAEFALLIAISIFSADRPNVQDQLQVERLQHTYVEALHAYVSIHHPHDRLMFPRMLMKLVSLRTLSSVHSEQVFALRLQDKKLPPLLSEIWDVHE
Hepatocyte nuclear factor 4-alpha (Homo sapiens), sequence (P41235 whole entry, looked up): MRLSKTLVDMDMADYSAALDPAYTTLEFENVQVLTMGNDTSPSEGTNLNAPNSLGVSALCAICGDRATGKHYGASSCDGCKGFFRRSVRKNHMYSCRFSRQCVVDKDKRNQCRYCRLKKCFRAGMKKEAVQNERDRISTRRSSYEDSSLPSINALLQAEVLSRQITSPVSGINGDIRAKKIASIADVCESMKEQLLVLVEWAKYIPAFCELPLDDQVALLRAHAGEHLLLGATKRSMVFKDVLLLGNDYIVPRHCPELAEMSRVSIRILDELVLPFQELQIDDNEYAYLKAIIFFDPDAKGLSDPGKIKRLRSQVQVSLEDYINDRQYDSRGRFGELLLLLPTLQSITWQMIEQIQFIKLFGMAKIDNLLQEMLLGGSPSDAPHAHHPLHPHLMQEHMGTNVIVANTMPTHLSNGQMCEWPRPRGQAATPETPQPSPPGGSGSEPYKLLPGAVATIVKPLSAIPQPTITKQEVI
Transcriptional activator Myb (Homo sapiens), sequence (P10242 whole entry, looked up): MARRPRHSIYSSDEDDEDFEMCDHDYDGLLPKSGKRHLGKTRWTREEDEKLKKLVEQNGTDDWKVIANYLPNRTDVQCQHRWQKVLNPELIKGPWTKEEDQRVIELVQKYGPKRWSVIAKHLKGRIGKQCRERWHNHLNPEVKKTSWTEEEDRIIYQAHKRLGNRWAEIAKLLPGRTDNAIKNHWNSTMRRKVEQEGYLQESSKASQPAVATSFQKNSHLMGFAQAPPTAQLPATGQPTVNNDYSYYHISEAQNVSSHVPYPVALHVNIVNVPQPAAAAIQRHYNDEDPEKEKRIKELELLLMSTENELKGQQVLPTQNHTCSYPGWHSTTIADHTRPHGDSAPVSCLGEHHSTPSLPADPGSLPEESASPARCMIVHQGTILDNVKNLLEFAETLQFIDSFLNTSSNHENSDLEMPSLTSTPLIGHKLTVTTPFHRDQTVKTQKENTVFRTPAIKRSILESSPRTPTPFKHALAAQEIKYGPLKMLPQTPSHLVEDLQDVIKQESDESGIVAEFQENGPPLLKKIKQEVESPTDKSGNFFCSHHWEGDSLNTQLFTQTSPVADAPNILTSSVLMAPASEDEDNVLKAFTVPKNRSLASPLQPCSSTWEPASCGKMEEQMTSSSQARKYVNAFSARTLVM

As a reminder, the AC50 is the concentration at which the activity in the assay is half-maximal. `CC(C)N1C(=O)N(c2ccccc2)CSC1=NC(C)(C)C`: the call in [1], in assay [2], in assay [3], in assay [4], in assay [5] and in assay [6] was inactive. The result in assay [7], in assay [8], in [9] and in assay [10] was inactive. Besides, the values for the AC50 in [11] and in assay [12] were 22.9 µM (active) and 30.4 µM (active), respectively.
With `CS(=O)(=O)c1cc(C(F)(F)F)ccc1C(=O)c1cnoc1C1CC1`, the molecule was called inactive in assay [1], in [2], in [13], in [14], in assay [3] and in [5]. The molecule was classed as inactive in assay [6], in [7], in assay [10], in [11] and in assay [12]. Further, the AC50 is 19.1 µM (active) in [8] and 50 µM (active) in assay [9].
Turning to `CCOc1nc(F)cc2nc(S(=O)(=O)Nc3c(Cl)cccc3Cl)nn12`, the result in assay [2], in [15], in assay [13], in assay [14], in [16] and in [3] was inactive. Besides, the call in assay [17], in assay [5], in [7], in assay [8], in [9] and in assay [10] was inactive. Moreover, the result in [11] and in [12] was inactive.
For the molecule `CCOP(=S)(OCC)Oc1nc(Cl)n(C(C)C)n1`, the molecule was classed as inactive in assay [2], in [16], in [18], in assay [3], in assay [17] and in assay [5]. For the same molecule, the call in assay [7], in assay [9], in [10], in assay [11] and in assay [12] was inactive. For the same molecule, the half-maximal activity concentration (AC50) was 14.9 µM (active) in [13], 16.4 µM (active) in assay [14] and 1.74 µM (active) in assay [8].
Consider `CC(C)NC(=O)N1CC(=O)N(c2cc(Cl)cc(Cl)c2)C1=O`, for which the molecule was classed as inactive in [19], in [13], in assay [14], in assay [18], in assay [3] and in assay [17]. The outcome in assay [4], in assay [5], in [6], in assay [7], in [20] and in [9] was inactive. The molecule was classed as inactive in assay [10] and in [11]. Further, the AC50 in assay [8] is 7.39 µM (active); in assay [12], 32.8 µM (active).
